# Assay results reported in PubChem BioAssay (NCI).
# Compounds without any hit were thinned out: in the full panel of roughly 79,000, 15% have a hit. Values without a mark were called inactive. The source made the active and inactive calls. Cut-off read from the data, not from the text of the source: active = growth inhibition above about 70%; inactive = the rest.
# Assays:
# [1] = NCI Yeast Anticancer Drug Screen. Data for the rad52 strain (AID 147);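 note: 0% = growth of vehicle-treated control cultures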; conditions: S. cerevisiae rad52 mutant growth inhibition, hits give high values
# Summary of the method: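 Genetically altered yeast (DNA damage repair defect) treated with compound; inhibition calculated relative to vehicle.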
# [2] = NCI Yeast Anticancer Drug Screen. Data for the wt1 strain (AID 149);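 note: 0% = growth of vehicle-treated wt1 cultures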; conditions: S. cerevisiae wt1 strain (SPY 50644) growth inhibition, hits give high values
# Summary of the method: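 wt1 yeast, compound-treated; % growth inhibition vs vehicle control.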
# [3] = NCI Yeast Anticancer Drug Screen. Data for the rad50EPP+ strain (AID 151);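 note: 0% = growth of vehicle-treated control cultures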; conditions: S. cerevisiae rad50 mutant strain, hits give high values
# Summary of the method: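 Strain rad50EPP+; compound exposure; % growth inhibition vs vehicle.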
# [4] = NCI Yeast Anticancer Drug Screen. Data for the mgt1 strain (AID 153); conditions: S. cerevisiae mgt1 mutant growth inhibition, hits give high values
# Summary of the method: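 Read-out: yeast growth inhibition vs vehicle control. Strain mgt1, drawn from a panel altered in DNA damage repair or cell cycle control.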
# [5] = NCI Yeast Anticancer Drug Screen. Data for the rad50 strain (AID 155);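 note: 0% = growth of vehicle-only cultures of the same strain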; conditions: S. cerevisiae rad50 strain growth inhibition, hits give high values
# Summary of the method: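 Genetically altered yeast (DNA repair pathway); compound treatment; growth inhibition vs vehicle ctrl.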
# [6] = NCI Yeast Anticancer Drug Screen. Data for the mec2-1 strain (AID 157); conditions: S. cerevisiae mec2-1 strain, hits give high values
# Summary of the method: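 Cells of the genetically defined mec2-1 yeast strain are incubated with test compound. Inhibition of growth is calculated against vehicle-treated controls.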
# [7] = NCI Yeast Anticancer Drug Screen. Data for the rad14 strain (AID 159);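 note: 0% = growth of vehicle-treated control cultures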; conditions: S. cerevisiae rad14 strain growth inhibition, hits give high values
# Summary of the method: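 Test compounds were applied to a repair-deficient yeast strain. Its growth was then compared with that of cultures given vehicle alone, and inhibition was expressed relative to those controls.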
# [8] = NCI Yeast Anticancer Drug Screen. Data for the sgs1 mgt1 strain (AID 161);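 note: 0% = growth of cultures given vehicle only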; conditions: S. cerevisiae sgs1 mgt1 strain, hits give high values
# Summary of the method: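 Inhibition of yeast growth, normalised to vehicle-treated controls, is reported for a strain bearing genetic alterations in DNA damage repair.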
# [9] = NCI Yeast Anticancer Drug Screen. Data for the CLN2oe strain (AID 163);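 note: 0% = growth of vehicle-only control cultures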; conditions: S. cerevisiae CLN2oe strain, hits give high values
# Summary of the method: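 Strain altered in cell-cycle control, incubated with compound; growth compared to solvent-treated controls.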
# [10] = NCI Yeast Anticancer Drug Screen. Data for the cln2 rad14 strain (AID 165);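 note: 0% = growth equal to vehicle treated cultures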; conditions: S. cerevisiae cln2 rad14 strain, hits give high values
# Summary of the method: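 The screen exposed genetically defined yeast (cln2 rad14) to test compounds and scored growth inhibition relative to vehicle-treated controls.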
# [11] = NCI Yeast Anticancer Drug Screen. Data for the bub3 strain (AID 167); conditions: S. cerevisiae bub3 mutant strain, hits give high values
# Summary of the method: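 Yeast carrying a defined mutation is treated with each compound, and growth is compared with that of vehicle-exposed cells to give inhibition.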
# [12] = NCI Yeast Anticancer Drug Screen. Data for the wt2 strain (AID 169);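 note: 0% = growth of vehicle-treated yeast cultures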; conditions: S. cerevisiae wt2 strain growth inhibition, hits give high values
# Summary of the method: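 Steps: yeast strain treated with compound; growth recorded; inhibition calculated relative to cultures given vehicle alone.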
# [13] = NCI Yeast Anticancer Drug Screen. Data for the mlh1 strain (AID 171);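 note: 0% = growth of vehicle-treated control cultures of the same strain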; conditions: S. cerevisiae mlh1 strain growth inhibition, hits give high values
# Summary of the method: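 Yeast screen: mutant strain plus compound, growth scored against vehicle control wells.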
# [14] = NCI Yeast Anticancer Drug Screen. Data for the sgs1 strain (AID 173);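 note: 0% = growth of vehicle-only control cultures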; conditions: S. cerevisiae sgs1 mutant, hits give high values
# Summary of the method: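 Inhibition of yeast growth served as the measure. The mutant strain was treated with each compound, and growth was normalised to cultures receiving vehicle alone.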
# [15] = NCI Yeast Anticancer Drug Screen. Data for the mlh1 rad18 strain (AID 175); conditions: S. cerevisiae mlh1 rad18 strain growth inhibition, hits give high values
# Summary of the method: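 Compound-treated yeast growth, normalised to vehicle controls. Strain bears defined DNA repair mutations.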
# [16] = NCI Yeast Anticancer Drug Screen. Data for the rad18 strain (AID 177); conditions: S. cerevisiae rad18 mutant growth inhibition, hits give high values
# Summary of the method: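 Inhibition values reflect reduced yeast growth compared with vehicle-treated controls, using a strain engineered with a DNA damage repair defect.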
# [17] = at 5.0 µM (retest, dose inferred, filed as 0.5)
# [18] = at 50.0 µM (retest, dose inferred, filed as 5.0)
smiles,measurement,setting,value
[O-][n+]1c2ccc(O)cc2nc2ccc(Br)cc21,growth inhibition,[1]; at 1.2 µM,1%
same,growth inhibition,[1]; at 3.7 µM,16%
same,growth inhibition,[1]; at 11.0 µM,42%
same,growth inhibition,[1]; at 33.0 µM,83% (active)
same,growth inhibition,[1]; at 100.0 µM,85% (active)
same,growth inhibition,[2]; at 1.2 µM,1%
same,growth inhibition,[2]; at 3.7 µM,14%
same,growth inhibition,[2]; at 11.0 µM,22%
same,growth inhibition,[2]; at 33.0 µM,45%
same,growth inhibition,[2]; at 100.0 µM,67%
same,growth inhibition,[3]; at 1.2 µM,6%
same,growth inhibition,[3]; at 3.7 µM,20%
same,growth inhibition,[3]; at 11.0 µM,55%
same,growth inhibition,[3]; at 33.0 µM,75% (active)
same,growth inhibition,[3]; at 100.0 µM,77% (active)
same,growth inhibition,[4]; at 1.2 µM,4%
same,growth inhibition,[4]; at 3.7 µM,21%
same,growth inhibition,[4]; at 11.0 µM,46%
same,growth inhibition,[4]; at 33.0 µM,85% (active)
same,growth inhibition,[4]; at 100.0 µM,87% (active)
same,growth inhibition,[5]; at 1.2 µM,2%
same,growth inhibition,[5]; at 3.7 µM,18%
same,growth inhibition,[5]; [17],36%
same,growth inhibition,[5]; at 11.0 µM,56%
same,growth inhibition,[5]; at 33.0 µM,87% (active)
same,growth inhibition,[5]; [18],96% (active)
same,growth inhibition,[5]; at 50.0 µM,88.5% (active)
same,growth inhibition,[5]; at 100.0 µM,87% (active)
same,growth inhibition,[6]; at 1.2 µM,-1%
same,growth inhibition,[6]; at 3.7 µM,12%
same,growth inhibition,[6]; [17],2%
same,growth inhibition,[6]; at 11.0 µM,25%
same,growth inhibition,[6]; at 33.0 µM,49%
same,growth inhibition,[6]; [18],81% (active)
same,growth inhibition,[6]; at 50.0 µM,78.8% (active)
same,growth inhibition,[6]; at 100.0 µM,61%
same,growth inhibition,[7]; at 1.2 µM,2%
same,growth inhibition,[7]; at 3.7 µM,7%
same,growth inhibition,[7]; at 11.0 µM,29%
same,growth inhibition,[7]; at 33.0 µM,67%
same,growth inhibition,[7]; at 100.0 µM,81% (active)
same,growth inhibition,[8]; [17],30%
same,growth inhibition,[8]; [18],86% (active)
same,growth inhibition,[8]; at 50.0 µM,65%
same,growth inhibition,[9]; at 1.2 µM,14%
same,growth inhibition,[9]; at 3.7 µM,21%
same,growth inhibition,[9]; at 11.0 µM,40%
same,growth inhibition,[9]; at 33.0 µM,54%
same,growth inhibition,[9]; at 100.0 µM,64%
same,growth inhibition,[10]; [17],16%
same,growth inhibition,[10]; [18],88% (active)
same,growth inhibition,[10]; at 50.0 µM,49%
same,growth inhibition,[11]; at 1.2 µM,5%
same,growth inhibition,[11]; at 3.7 µM,16%
same,growth inhibition,[11]; [17],32%
same,growth inhibition,[11]; at 11.0 µM,41%
same,growth inhibition,[11]; at 33.0 µM,78% (active)
same,growth inhibition,[11]; [18],74% (active)
same,growth inhibition,[11]; at 50.0 µM,84% (active)
same,growth inhibition,[11]; at 100.0 µM,70% (active)
same,growth inhibition,[12]; at 1.2 µM,3%
same,growth inhibition,[12]; at 3.7 µM,-40%
same,growth inhibition,[12]; at 11.0 µM,25%
same,growth inhibition,[12]; at 33.0 µM,60%
same,growth inhibition,[12]; at 100.0 µM,80% (active)
same,growth inhibition,[13]; at 1.2 µM,2%
same,growth inhibition,[13]; at 3.7 µM,15%
same,growth inhibition,[13]; at 11.0 µM,29%
same,growth inhibition,[13]; at 33.0 µM,75% (active)
same,growth inhibition,[13]; at 100.0 µM,84% (active)
same,growth inhibition,[14]; at 1.2 µM,4%
same,growth inhibition,[14]; at 3.7 µM,8%
same,growth inhibition,[14]; at 11.0 µM,28%
same,growth inhibition,[14]; at 33.0 µM,74% (active)
same,growth inhibition,[14]; at 100.0 µM,84% (active)
same,growth inhibition,[15]; [17],50%
same,growth inhibition,[15]; [18],93% (active)
same,growth inhibition,[15]; at 50.0 µM,92.2% (active)
same,growth inhibition,[16]; at 1.2 µM,5%
same,growth inhibition,[16]; at 3.7 µM,21%
same,growth inhibition,[16]; at 11.0 µM,57%
same,growth inhibition,[16]; at 33.0 µM,90% (active)
same,growth inhibition,[16]; at 100.0 µM,90% (active)
